Among the data in PubChem BioAssay AID1694 (National Center for Advancing Translational Sciences (NCATS), 2009) are Potency values, retold here.

Records with an inconclusive call do not appear. Entries that show only a call come without a potency. The source made the active and inactive calls. The call rests on the fitted dose curve; in most records, active means well fitted curve in the direction sought with a large enough effect; inconclusive means small, poorly fitted or top-dose-only effect, or another doubt; inactive means no such curve, though single readings can be large or run the other way.

The assay can be described thus: Confirmation Concentration-Response Assay for Inhibitors of Tau Fibril Formation, Total Fluorescence Counterscreen for Fluorescence Polarization. The settings on record: Alexa594-tau K18 total fluorescence counterscreen, interference, tau K18 with P301L mutation; series mostly up to 100 µM. From the text: NIH Molecular Libraries Probe Production Network [MLPCN] NIH Chemical Genomics Center [NCGC] MLPCN Grant: X01 MH083262-01 Assay Provider: Carlo Ballatore, University of Pennsylvania NCGC Assay Overview: The microtubule-associated protein tau is an abundant protein in the axons of neurons that stabilizes microtubules. With its ability to modulate microtubule dynamics, tau contributes directly or indirectly, to key structural and regulatory cellular functions. Particularly important is the influence tau exerts on axonal transport, which allows signaling molecules, trophic factors and other essential cellular constituents to travel along the axons. Under pathological conditions, tau becomes sequestered into insoluble aggregates called neurofibrillary tangles. This phenomenon is believed to have pathological consequences by promoting axonal transport deficits that ultimately lead to synaptic dysfunction and neuronal loss. To identify inhibitors of tau aggregation, a heparin-induced tau fibril formation assay was used that employed a recombinantly expressed fragment of tau, K18 (Q242-E372), bearing a P301L mutation (Gustke et al. 1994; Hong et al. 1998). […] Total fluorescence (555 nm excitation and 632 nm emission) was measured to identify fluorescent or absorbent compounds at this wavelength. Such compounds may be artifacts that interfere with the Alexa 594 Tau fluorescence polarization assay. Gustke, N., B. Trinczek, et al. (1994). "Domains of tau protein and interactions with microtubules." Biochemistry 33(32): 9511-22. Hong, M., V. Zhukareva, et al. (1998). "Mutation-specific functional impairments in distinct tau isoforms of hereditary FTDP-17." Science 282(5395): 1914-7. Li, W. and V. M. Lee (2006). "Characterization of two VQIXXK motifs for tau fibrillization in vitro." Biochemistry 45(51): 15692-701. von Bergen, M., S. Barghorn, et al. (2001). "Mutations of tau protein in frontotemporal dementia promote aggregation of paired helical filaments by enhancing local beta-structure." J Biol Chem 276(51): 48165-74.
For screening, 2 uL/well human K18 P301L (15 uM unlabeled and 0.24 uM Alexa 594-labeled tau final concentrations) in reagent buffer (100 mM sodium acetate pH 7) was dispensed into black solid 1536-well plates (Grenier) using a solenoid-based dispenser. Following transfer of 23 nL compound or DMSO vehicle by a pin tool, 2 uL/well heparin (20 uM final concentration) in reagent buffer was added and the plate centrifuged 15 s at 1000 RPM. Plates were incubated 6 hr at 37 C and then 1 uL/well ThT (30 uM final concentration) was added. After a 1 hr ambient incubation, the plates were read by an Envision (Perkin Elmer) to monitor Alexa 594 FP (555 nm excitation and 632 nm emission). Keywords: NIH Roadmap, MLPCN, MLI, MLSMR, NCGC, qHTS, tau, tauopathies, Alzheimer's disease, fibril, neurodegeneration, aggregation
For orientation: A counterscreen serves to expose hits that act by an unwanted route or on another target.
In the case of `CCN(CC)C(=O)c1nn(-c2ccc(OC)cc2)c(=O)c2c(N)scc12`, the Potency result is “inactive”.

For the compound `Cc1ccc(S(=O)(=O)N(C)c2nc3ccccc3[nH]c2=S)cc1`, the Potency result is “inactive”.

`O=C(Nc1sc2c(c1C(=O)Nc1cccc(Cl)c1)CCCC2)c1cccs1`: the Potency result was “inactive”.

For `COc1ccc(CNC(=O)Cn2nc(C)n3cccc3c2=O)cc1`, the Potency result is “inactive”.

Take `COc1ccc2[nH]c(=O)c(CNc3ccccc3OC)cc2c1`: the Potency result was “inactive”.

`COc1ncc(-c2ccccc2)cc1N`: the Potency entry was “inactive”.

Turning to `Cc1ccc(NCc2cc3cc4c(cc3n(CC(=O)Nc3ccc(C)cc3)c2=O)OCCO4)cc1`, the Potency entry is “inactive”.

Turning to `O=C(Cn1c(=O)c(CNc2ccccc2)cc2cc3c(cc21)OCCO3)Nc1ccccc1Cl`, the Potency entry is “inactive”.

Take `CCOC(=O)c1nn(-c2ccccc2)c(=O)c2c(N)scc12`: the Potency result is “inactive”.

With `CC(C)C(C)NC(=O)CSc1nc2scc(-c3ccco3)c2c(=O)n1-c1ccccc1` (stereo not given), the Potency entry is “inactive”.

Take `Cc1ccc(NC(=O)N2CCN(c3ccccn3)CC2)cc1`: the Potency result is “inactive”.

In the case of `Cc1ccc(N(C)S(=O)(=O)c2nnc(NC(=O)C3CCCCC3)s2)cc1`, the Potency entry was “inactive”.

As for `COC(=O)c1c(NC(=O)CCCOc2ccc(C)cc2)sc2c1C(C(=O)OC)CC2` (stereo not given), the Potency result was “inactive”.

Consider `COc1ccc2c(c1)c(CC(=O)N1CCOCC1)c(C)n2C(=O)c1ccc(Cl)cc1`, for which the Potency entry was “inactive”.

On to `Cc1ccc(C2=NNC(=Nc3ccc(F)cc3)SC2)cc1`, for which the Potency entry was “inactive”.

Turning to `COC(=O)C1CCc2sc(NC(=O)Cc3ccccc3)c(C(=O)Nc3ccc(Cl)cc3)c21` (stereo not given), the Potency result is “inactive”.

In the case of `O=C(Cc1ccccc1)Nc1sc2c(c1C(=O)Nc1ccc(Br)cc1)CCCC2`, the Potency result was “inactive”.

For the compound `CCOC(=O)c1nn(-c2ccc(C)c(C)c2)c(=O)c2c(N)scc12`, the Potency entry is “inactive”.

For the compound `O=C(NCc1cccnc1)C1CCN(S(=O)(=O)c2cccs2)CC1`, the Potency entry was “inactive”.

For the compound `NC[C@@H](O)c1ccc(O)c(O)c1`, the Potency entry is “inactive”.

Take `COC(=O)c1c(N)sc2c1C(C(=O)OC)CC2` (stereo not given): the Potency result is “inactive”.

Consider `COC(=O)CSc1nc2ccc(NC(=O)CSc3nnnn3Cc3ccccc3)cc2s1`, for which the Potency result is “inactive”.

`CCN(c1ccccc1)S(=O)(=O)c1nnc(NC(=O)C(C)(C)C)s1`: the Potency result is “inactive”.

On to `CN(C)C(=O)c1ccc(-c2cc[nH]c(=O)c2N)cc1`, for which the Potency result is “inactive”.

On to `CN(c1ccccc1)S(=O)(=O)c1nnc(NC(=O)C2CCCCC2)s1`, for which the Potency result is “inactive”.

`CN(C)S(=O)(=O)c1cccc(N=C2NN=C(c3ccccc3)CS2)c1`: the Potency result is “inactive”.

`COC(=O)c1nn(-c2ccc(OC)cc2)c(=O)c2c(N)sc(C)c12`: the Potency result was “inactive”.

Consider `CCOC(=O)c1nn(-c2ccccc2F)c(=O)c2c(N)scc12`, for which the Potency result was “inactive”.

Turning to `Nc1nn(-c2ccccc2)c(=O)c2c(N)scc12`, the Potency result was “inactive”.

Take `CCOC(=O)c1nn(-c2ccccc2)c(=O)c(C#N)c1C`: the Potency entry was “inactive”.

In the case of `Nc1c(-c2ccccc2)cc[nH]c1=O`, the Potency entry is “inactive”.

With `Nc1cc(-c2ccncc2)c[nH]c1=O`, the Potency entry was “inactive”.

With `Nc1scc2c(C(=O)N3CCOCC3)nn(-c3ccccc3)c(=O)c12`, the Potency result was “inactive”.

For the compound `CC(C)(C)c1ccc(NC(=O)N2CCN(c3ccc([N+](=O)[O-])cn3)CC2)cc1`, the Potency entry was “inactive”.

Consider `Cn1ncc(Cl)c1C(=O)Nc1cccc(Cl)c1`, for which the Potency entry was “inactive”.

In the case of `CN(C)c1ccc(-c2cc[nH]c(=O)c2N)cc1`, the Potency result was “inactive”.

As to `O=C(Nc1ccccc1)Nc1ccccc1`, the Potency entry is “inactive”.

For the compound `COc1ccc2c(c1)c(CC(=O)Nc1ccc(C(C)=O)cc1)c(C)n2C(=O)c1ccc(Cl)cc1`, the Potency result was “inactive”.

With `COc1ccc(NC(=O)Cn2cc(S(=O)(=O)N3CCN(c4ccccc4F)CC3)c3ccccc3c2=O)cc1Cl`, the Potency entry was “inactive”.

On to `CCOC(=O)c1nn(-c2cccc(C(F)(F)F)c2)c(=O)c2c(N)scc12`, for which the Potency is 1580 nM [quencher] (active).
